Assay outcomes (PubChem BioAssay)
aSyn 5UTR act – Activators working through SNCA 5'UTR binding (MLPCN); alpha-synuclein 5'UTR reporter, activators screen; hit rate 7.1% among 300,000; activity score, % (tested at 7.5 µM), hits read low; in the data active means activity score below about -60%
Hits are given with their value; - = inactive. Not all results are given here.

SMILES | aSyn 5UTR act
O=C(Nc1ccc(F)c(Cl)c1)c1nsc(Cl)c1Cl | -110
O=C1c2ccccc2S(=O)(=O)N1CC1CC(c2ccc(Cl)cc2)=NO1 (stereo unspecified) | -197.4
CCSc1ncc(/C=N/Nc2ccccc2)n1C | -109.0
Cc1cc(/C=C(\C#N)C(=O)NC2CC2)c(C)[nH]1 | -145
CCOc1ccc(OCc2ccc(C(=O)N3CCOCC3)cc2)cc1 | -91.2
COc1cccc(OCc2cc(C(=O)N3CCCC3c3ccccn3)no2)c1 (stereo unspecified) | -84
COc1ccc(-n2nc(C(=O)NCC(=O)N3CCN(c4ccccc4F)CC3)c3ccccc3c2=O)cc1 | -119.6
CCCCCn1cnc2sc(CC)cc2c1=O | -169
CCN(C(=O)CN1C(=O)S/C(=C\C=C\c2ccccc2)C1=O)C1CCS(=O)(=O)C1 (stereo unspecified) | -118
COC(=O)c1ccc2c(c1)C(C)(C)C(/C=C/c1ccccc1O)=[N+]2C | -
CCOc1cccc2cc(-c3nnc(NCc4ccco4)s3)c(=O)oc12 | -171
CCCCCCCCCCOC(=O)Cn1c(COc2ccccc2OC)[n+](C)c2ccccc21 | -
CSc1ccc(C2C(C(=O)c3ccco3)=C(O)C(=O)N2c2nnc(SC)s2)cc1 (stereo unspecified) | -62.0
COc1ccc(N/C=C\C(=O)c2ccc3c(c2)OCO3)cc1 | -264
Cc1c(Cl)c(C(=O)NNC(=S)Nc2ccccc2)nn1C | -101.8
Cn1c(SCc2ccccc2)nnc1-c1ccc2c(c1)OCO2 | -192
CCc1ccccc1OCC(=O)Nc1nc(-c2cccnc2)cs1 | -
O=C(Nc1ccc2c(c1)Cc1ccccc1-2)c1ccco1 | -160.3
COc1ccc(-c2nn(-c3ccccc3)cc2N)cc1 | -167.3
COc1ccc(CC(=O)N2CCc3ccccc32)cc1 | -73.7
NS(=O)(=O)c1cccc(NC(=S)NC(=O)C23CC4CC(CC(C4)C2)C3)c1 | -62
O=[N+]([O-])c1ccc(N/N=C\c2cccnc2)nc1 | -84.2
C=CCOc1c(Cl)cc(C(=S)N2CCCC2)cc1OCC | -95
CCCNC(=S)Nc1ccc(Nc2ccccc2)cc1 | -87
COc1ccc(-c2cc(C(=O)NCc3cccs3)no2)cc1 | -170
SMILES | aSyn 5UTR act
CNC(=O)c1[nH]nc2c1CCc1cc(OC)ccc1-2 | -105
Nc1c(N=Nc2ccccc2F)c(=O)[nH]n1-c1ccccc1 | -125
CSc1ccccc1OCc1cc(C(=O)N2CCN(C3CCCC3)C(=O)C2)no1 | -112.4
O=C(Nc1nc(-c2nc3ccccc3s2)cs1)C1COc2ccccc2O1 (stereo unspecified) | -135.6
Cc1ccc2c(c1)sc(=NC(=O)c1cccs1)n2C | -
O=C(NC(=S)N1CCCCC1)c1csc([N+](=O)[O-])c1 | -87.1
O=c1c(N2CCCCC2)coc2ccccc12 | -86
O=C(Nc1ccc2nc3n(c(=O)c2c1)CCCC3)c1cccc(F)c1 | -82
COc1ccc(NC(=O)c2cc3ccccc3oc2=O)c(OC)c1 | -112.7
COc1ccc(C2CC2/C(=N/OC(=O)c2cccs2)c2ccccc2)cc1 (stereo unspecified) | -153
CC(=O)N/C(=N\c1nc(C)cc(C)n1)Nc1ccc2ccccc2c1 | -166
N/C(=N\OC(=O)c1ccccc1Cl)c1ccccn1 | -
O=C(N/N=C\c1cccc(Cl)c1)c1n[nH]c2c1CCCC2 | -152
CC(=O)N/C(N)=N/c1nc2cc(C)ccc2o1 | -63
Nc1ccccc1-c1nc2ccccc2[nH]c1=O | -141.1
CCCCN(C(=O)NC(=O)Nc1nc2ccc(OC)cc2s1)S(C)(=O)=O | -82.9
CCn1c2ccccc2c2cc(CNCc3ccc(OC)cc3OC)ccc21 | -
COC(=O)c1ccc(C)c(NC(=O)CN(c2cc(OC)ccc2OC)S(C)(=O)=O)c1 | -88
N=C1C(c2nc(-c3ccc(Cl)cc3)cs2)=C(O)CN1NC(=O)c1ccc(O)cc1 | -73
CCN1CCN(c2ncnc3c2cnn3-c2ccccc2)CC1 | -98.1
CCOC(=O)c1nc(N/N=C/c2ccccc2)sc1Br | -82.4
O=C(NCCc1ccccc1)c1ccccc1C(=O)NCCc1ccccc1 | -113
COc1cc(OC)c(OC)cc1/C=C/c1cc(C(F)(F)F)[nH]c(=O)n1 | -121
CSc1cccc(CN(C)C(=O)C2CCC(=O)N(CCCN3CCCC3=O)C2)c1 (stereo unspecified) | -72.6
COc1cc(/C=C(/C#N)c2nc3ccccc3[nH]2)ccc1OCC(=O)Nc1ccccc1C(C)C | -
SMILES | aSyn 5UTR act
NC(=S)N=Nc1ccc(NN=C(N)N)cc1 | -
Nc1ccccc1NC(=O)NC(=O)c1ccccc1 | -169
Cc1ccc(-c2csc(NC(=O)c3ccco3)n2)cc1C | -208.8
CSc1ccc(-c2nc(CN(C)C3CCOC3)c(C)o2)cc1 (stereo unspecified) | -81
Cn1c(SCc2ccccc2)nnc1-c1ccc(O)cc1 | -76
Clc1ccc(-c2nc(-c3ccncc3)no2)c(Cl)c1 | -103.7
CC(C)(C)OC(=O)N/N=C\c1ccc(OC(=O)c2cccs2)cc1 | -91
Cn1cc(Cl)c(C(=O)Nc2nc3ccc(Cl)cc3s2)n1 | -197
CCOC(=O)c1sc(N/N=C/c2ccccc2)nc1C | -207
Cc1csc(=N)n1-c1ccc(Cl)cc1 | -144
CCOC(=O)c1sc(N/N=C/c2cccc(C)c2)nc1C | -175
CCCOC(=O)c1sc2nc3c(cc2c1N)C(=O)CCC3 | -152.2
